3T3 cytotox: NIH 3T3 cell cytotoxicity; NIH 3T3 viability, CellTiter-Glo ATP luminescence, 48-72 h; Potency, µM (highest dose often 96.7 µM), inactives show at the highest dose activity change, negative = cytotoxicity, usual class: inhibitors; 94,000 tested, 4.3% active; AID 1345082; also: nearly all actives have a fitted effect of over 55% in size
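First NIH 3T3 cells are plated at 400 cells/well; next compound is pinned in; then plates incubate 48 or 72 hr at 37 °C; finally CellTiter-Glo is added and luminescence read after 10 min.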
FLuc inh: Photinus pyralis luciferase inhibition; P08659; 76,000 tested, 2.5% active; AID 1347043; purified P. pyralis luciferase, luminescence, biochemical; Potency, µM (doses to about 115 µM), most hits filed as inhibitors; also: nearly all actives have a fitted effect of over 65% in size
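Biochemical qHTS: compound (6-point titration) added to 10uM D-luciferin plus 10uM ATP in Tris acetate pH 7.5 buffer with Mg, Tween-20 and BSA, then purified enzyme at 10nM; light output imaged.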
NPR1 antag: human Npr1 receptor antagonism; P16066; HEK293 hNpr1 GloSensor cGMP, ANP-stimulated luminescence; Potency, µM (highest dose often 46.3 µM), without a hit: at the top dose activity change, negative = inhibition, most hits filed as inhibitors; 76,000 tested, 1.6% active; calls by dose curve; also: nearly all actives have a fitted effect of over 60% in size
Target sequence (P16066 whole entry, looked up): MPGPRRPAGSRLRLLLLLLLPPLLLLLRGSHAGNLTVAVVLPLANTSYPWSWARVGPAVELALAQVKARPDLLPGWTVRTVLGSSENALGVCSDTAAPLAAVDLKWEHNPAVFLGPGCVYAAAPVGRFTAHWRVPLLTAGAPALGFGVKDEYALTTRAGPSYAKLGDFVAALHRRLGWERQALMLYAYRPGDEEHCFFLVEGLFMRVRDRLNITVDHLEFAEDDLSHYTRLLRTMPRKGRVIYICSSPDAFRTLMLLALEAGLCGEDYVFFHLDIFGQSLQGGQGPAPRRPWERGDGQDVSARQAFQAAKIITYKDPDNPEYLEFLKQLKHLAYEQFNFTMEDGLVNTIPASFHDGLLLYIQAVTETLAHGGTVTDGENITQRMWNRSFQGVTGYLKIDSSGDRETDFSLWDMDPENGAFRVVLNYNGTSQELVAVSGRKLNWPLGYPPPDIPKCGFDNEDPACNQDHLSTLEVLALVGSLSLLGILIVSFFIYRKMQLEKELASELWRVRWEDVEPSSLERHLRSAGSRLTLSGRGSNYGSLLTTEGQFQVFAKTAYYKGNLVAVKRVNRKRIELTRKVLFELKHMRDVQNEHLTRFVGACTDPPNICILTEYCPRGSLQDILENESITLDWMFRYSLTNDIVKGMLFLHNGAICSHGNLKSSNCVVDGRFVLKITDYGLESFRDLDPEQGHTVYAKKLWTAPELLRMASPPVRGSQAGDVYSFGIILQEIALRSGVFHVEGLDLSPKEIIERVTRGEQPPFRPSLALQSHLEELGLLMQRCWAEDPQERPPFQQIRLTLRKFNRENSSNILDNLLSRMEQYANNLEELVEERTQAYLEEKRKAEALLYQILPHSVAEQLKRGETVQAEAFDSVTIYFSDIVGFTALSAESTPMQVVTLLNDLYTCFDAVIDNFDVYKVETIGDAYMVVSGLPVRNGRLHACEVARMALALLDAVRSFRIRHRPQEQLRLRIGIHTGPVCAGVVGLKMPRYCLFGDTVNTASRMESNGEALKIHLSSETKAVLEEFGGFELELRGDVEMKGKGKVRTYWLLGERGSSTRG
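HEK293 cells stably expressing human Npr1 and cGMP GloSensor pGS-40F, loaded 2 h with 2% GloSensor reagent, given compound 30 min at room temperature. Luminescence read before and 20 min after 0.1 nM hNppA.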
HEK cytotox: kills HEK 293 cells; HEK 293 viability, ATP luminescence (CellTiter-Glo), 48-72 h; Potency, µM (doses to about 115 µM), for the others: at the highest dose activity change, negative = cytotoxicity, actives largely listed as inhibitors; 94,000 tested, 6.6% active; also: nearly all actives have a fitted effect of over 60% in size
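Luminescence from cellular ATP, measured with CellTiter-Glo, indicates HEK 293 viability. Cells plated at 250 cells/well are treated with compound for 48 or 72 hr at 37 degree Celsius before reagent addition.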
An asterisk follows results filed as active; i = inactive; ? = inconclusive; · = not tested or not shown; ! = not confirmed by another sample; [ ] = another dose, or the depositor's remark. In the library only some 11% were active in any assay of this set; here they are far more common. Unless noted, calls follow the shape of the dose curve; as a rule, active = well fitted curve in the direction sought with a large enough effect; inconclusive = small, poorly fitted or top-dose-only effect, or another doubt; inactive = no such curve, though single readings can be large; an effect the other way counts as inactive or inconclusive. % is scaled to controls: 0 for no effect and ±100 for the full control effect; potency is read from the fitted curve at half-maximal effect.

SMILES	3T3 cytotox	FLuc inh	NPR1 antag	HEK cytotox
O=C(c1ccccc1F)N1CC(Oc2ccc(-c3nc(-c4ccccc4)no3)cc2)C1	45µM*	?	7.1µM*	28µM*
O=C(c1nnc(COc2cc(F)cc(F)c2)n1-c1ccccc1)N1CCC[C@@H]1c1nc2ccccc2[nH]1	32µM*	i	0%	?
COCCNC(=O)c1nc2sccn2c1-c1cccc(C(F)(F)F)c1	-8%	·	·	4%
COc1ccc(NC(=O)N2Cc3[nH]cnc3C[C@H]2c2nc(-c3ccc(F)c(Cl)c3)no2)cc1	32µM*	?	?	?
Cc1[nH]cnc1C(=O)N1CCOc2c(O)cc(-c3csc4ccccc34)cc2C1	79µM*	i	-18%	45µM*
COCc1nc(C2CCN(C(=O)c3n[nH]c4ccccc34)C2)no1 (stereo not drawn)	-2%	i	5%	-11%
COCCN1CCCCCC(O)c2cc(C(=O)NCCc3cccnc3)ccc21 (stereo not drawn)	-7%	i	-2%	i
O[C@H]1CC[C@@H](Cc2cc(-c3ccc(F)cc3)on2)O[C@@H]1CNCc1ccncc1	-18%[174 µM]	i	-13%[70.6 µM]	-21%[172 µM]
CC(C)N1C[C@@H]2C[C@H]1C(=O)N(Cc1ccc(OC(F)(F)F)cc1)c1ccccc1O2	?	i	-25%[70.6 µM]	71µM*
CN(Cc1ccco1)C(=O)c1ccc(-c2ccc(N3CCCCCC3)nc2)cc1	?	?	?	40µM*
COc1ccc(CNC(=O)C[C@@H]2C[C@@H](C(C)C)[C@H](CNC(C)=O)C=C2C)cc1	100µM*	i	-4%[70.6 µM]	?
C=CCN1C[C@@H]2C[C@@H](C(=O)NC)N(C(=O)c3ccc(-c4cccs4)s3)c3cccc(c32)C1=O	?	·	·	-11%[57.5 µM]
O=C1c2cc(N3CCOCC3)nc(-c3cccc(CO)c3)c2CN1Cc1ccccc1	-80%[138 µM]	i	-1%[70.6 µM]	79µM*
CC(C)(C)C(=O)NC1CCCc2c1[nH]c1ccc(F)cc21 (stereo not drawn)	?	i	-7%	45µM*
COCC(=O)N1CCC(N2C(=O)c3c(c(C)nn3-c3ccccc3)C2C(C)C)C1 (stereo not drawn)	-17%	·	·	-3%
Cc1ccc2oc([C@H]3CCN(Cc4c[nH]c5ccccc45)C3)nc2c1	56µM*	i	?	32µM*
CCN1c2cc(C(=O)Nc3ccc(C(C)C)cc3)ccc2C(=O)N2CCCCC21 (stereo not drawn)	?	?	4%	18µM*
O=C(NC1CC1)c1ccccc1OC1CN(Cc2cccc(C(F)(F)F)c2)C1	?	i	-24%	32µM*
Cn1ncc2c(C(=O)NCC#N)cc(-c3ccccc3C(F)(F)F)nc21	?	·	·	-26%
OCCC1CN(c2ccc(-c3nc(CCCc4ccccc4)no3)cn2)CCO1 (stereo not drawn)	?	i	?	50µM*
Cn1nc(C2CCCN2)c2c(C(=O)N3CCC(F)CC3)cc(C3CC3)nc21 (stereo not drawn)	2%	·	·	i
CCN1c2cc(C(=O)Nc3ccc(C(C)C)cc3)ccc2C(=O)N2CCCCCC21 (stereo not drawn)	22µM*	i	4%	?
c1ccc(Nc2cnc3ccc(N4CCOCC4)nn23)cc1	?	i	-17%[70.6 µM]	112µM*
CC(C)c1nc2c(c(-c3ccc(Cl)cc3)n1)CCN(C(=O)c1ccccc1)CC2	-11%	·	·	?
COc1ccc2nc([C@H]3CCN(CCCc4ccccc4)C3)[nH]c2c1	?	71µM*	0%[70.6 µM]	63µM*
SMILES	3T3 cytotox	FLuc inh	NPR1 antag	HEK cytotox
COc1ccc(-c2cc3c(cn2)CN(Cc2ccccc2)CCN3)cc1OC	45µM*	?	-13%[70.6 µM]	?
Cc1ccsc1C(=O)N1CC[C@@H]2COCCN(Cc3ccncc3)[C@@H]2C1	-21%	·	·	?
Cc1c(-c2ccccc2F)[nH]c2ccc(CNC(=O)CCn3cnnc3)cc12	?	?	0%	-9%
CCOC(=O)C1CCN(C(=O)c2ccc3oc(-c4ccncc4)nc3c2)CC1	-23%[138 µM]	·	·	-23%[172 µM]
N#Cc1ccc(CN2CCc3ncc(C(=O)NCCOc4ccccc4)n3CC2)cc1	?	i	?	71µM*
COCCN1Cc2nc(-c3ccc(OC)c(F)c3)ccc2OCC1=O	?	i	0%[70.6 µM]	-23%[172 µM]
Cc1ccc(C(=O)N2CCN(c3nccc(Nc4ccccc4Cl)n3)CC2)cc1	?	·	·	22µM*
CCNC(=O)N1CCCC1c1noc(CCC(=O)N2CCN(c3ccccn3)CC2)n1 (stereo not drawn)	-7%	·	·	-8%
O=[S+]([O-])(NCC1CN(Cc2cccc(Cl)c2)CC12CN(c1ccccc1)C2)c1ccccc1 (stereo not drawn)	?	i	-8%	?
O=C1c2c(nc(COc3cccc(F)c3)n2Cc2ccccc2)NCCN1CCOc1ccccc1	35µM*	i	-26%	?
COc1cccc(-c2ccnc(-c3nnc(C)n3C3CCCCC3)c2)c1	89µM*	i	0%[70.6 µM]	71µM*
CCc1nnc2ccc(NCc3ccc(F)cc3)nn12	?	i	-3%	?
O=C(c1ccc(F)cc1)N1CCCC(c2nn(-c3ccccn3)c(=O)[nH]2)C1 (stereo not drawn)	-12%	·	·	3%
CC(C)C(=O)N1CCN(c2nc3c(s2)CC(C(=O)NC2CCN(C)CC2)CC3)CC1 (stereo not drawn)	-8%	i	-1%	-4%
O=C(Nc1ccccc1)N1CCN(c2nccc(Nc3ccccc3F)n2)CC1	45µM*	·	·	?
Cn1nc(C2CC2)cc1N[S+](=O)([O-])c1ccccc1	-15%[138 µM]	·	·	2%[172 µM]
O=C(c1ccc2c(c1)OCO2)N1CCC2(CC1)CC(c1cccc(C(F)(F)F)c1)=NO2	?	i	-29%	?
O=C(c1ccc(F)cc1F)N1CCN(c2cc(-c3ccc(F)cc3)[nH]n2)CC1	?	i	?	40µM*
O=c1[nH]c(C2CCCN(Cc3ccc(F)cc3)C2)nn1-c1ccccc1 (stereo not drawn)	-30%	i	-2%	-18%
CCN(CC)Cc1cc(-c2nc(C3CCOC3)no2)c(-c2ccccc2)o1 (stereo not drawn)	?	i	-3%	-29%
CC1=C[C@@H](CNC(=O)NC(C)C)[C@H](C(C)C)C[C@H]1Cc1nnc(-c2ccccc2F)o1	32µM*	i	-19%[70.6 µM]	79µM*
Cn1ccc(C(=O)N2CC(CNC(=O)Cc3ccccc3)C3(C2)CN(c2ccccc2)C3)n1 (stereo not drawn)	?	i	-1%	i
COCCn1ccc2c(C3=CCOCC3)nc(-c3cccc(N4CCOCC4)c3)cc21	45µM*	i	2%[70.6 µM]	?
COc1ccccc1C(=O)N1CCC(N2C(=O)c3c(c(C)nn3-c3ccccc3)C2C)CC1 (stereo not drawn)	?	·	·	40µM*

Source: PubChem
